Screening data as filed in PubChem.
A selection: hits, their analogues and other compounds. The true share with any hit is near 2.8%.
ERb SRC1 inh = blocks coactivator binding to human estrogen receptor beta; actives 1.3% (n = 86,000); TR-FRET ER-beta LBD / SRC1-Cy5 peptide binding; receptor agonist-loaded with 1 µM estradiol; Q92731; inhibition, % at 25.6 µM; AID 633;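 active = compounds whose percent inhibition of the receptor-coactivator binding signal exceeds about 50% in the single-dose screen, limit read from the data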
Target sequence (Q92731 whole entry, looked up, the tested form may be a part): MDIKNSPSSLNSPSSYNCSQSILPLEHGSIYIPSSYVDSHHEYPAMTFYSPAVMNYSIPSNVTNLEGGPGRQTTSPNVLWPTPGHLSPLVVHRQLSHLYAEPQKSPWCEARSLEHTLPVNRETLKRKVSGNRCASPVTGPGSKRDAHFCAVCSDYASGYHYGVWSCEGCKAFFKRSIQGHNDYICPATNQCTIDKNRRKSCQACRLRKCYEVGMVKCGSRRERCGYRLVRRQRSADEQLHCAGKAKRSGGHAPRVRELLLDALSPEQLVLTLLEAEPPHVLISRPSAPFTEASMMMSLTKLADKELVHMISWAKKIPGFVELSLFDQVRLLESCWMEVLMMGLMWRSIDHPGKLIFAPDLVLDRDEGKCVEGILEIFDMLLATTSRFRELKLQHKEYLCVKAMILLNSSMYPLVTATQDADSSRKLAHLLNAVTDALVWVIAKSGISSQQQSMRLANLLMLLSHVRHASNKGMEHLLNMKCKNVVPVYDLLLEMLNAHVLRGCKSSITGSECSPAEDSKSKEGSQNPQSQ
Smad3 FoxH1 inh = inhibitors of human Smad3 transcription factor binding; TR-FRET Smad3/Dy647-FoxH1 peptide binding, europium anti-His; inhibition, % at 25 µM; actives 0.29% (n = 88,000);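 active = compounds that reduce the energy-transfer binding signal between the protein and its labelled peptide by more than half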
ERa SRC1 inh = ER-alpha (human) coactivator binding inhibition | P03372 | TR-FRET ER-alpha LBD / SRC-1 peptide, estradiol-bound | inhibition, % at 25.6 µM | actives 1.7% (n = 86,000) | AID 629; in the data active = inhibition above about 50%
MRP reversal = compounds reversing MRP-mediated drug resistance; differential viability (reversal), % at 10 µM; actives 0.04% (n = 85,000); AID 602; H69AR cells + 2 uM doxorubicin, CellTiter-Glo, 72 h;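 active = viability drop by adding the cancer drug above about 55%, with treated viability meeting a 40% cutoff, limit read from the data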;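 also: larger differential means the compound sensitizes cells more to doxorubicin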
MRP1 act = MRP-1 activation; H69AR cells + doxorubicin, viability rescue, CellTiter-Glo; actives 0.61% (n = 140,000); viability increase, % at 10 µM; AID 799;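 active = viability gain under doxorubicin at or above a set limit, the compound median plus 3 SD, cut at about 4.7% in these data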;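 also: MRP-1 overexpressing cells given doxorubicin 25 µM after compound pretreatment; 18-22 h compound pretreatment then 72 h with doxorubicin before readout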
ERa coact pot = enhances coactivator binding to human estrogen receptor alpha | TR-FRET ERalpha-LBD/SRC-Cy5 coactivator binding, 2 h; 100 = basal binding, no effect | coactivator binding (% of control), % at 25.6 µM | actives 1.3% (n = 86,000) | AID 639; in the data active = activity above about 200%;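 also: binding measured in presence of low estradiol as agonist stimulus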
Numbers stand for hits; – = inactive; · = not tested or not shown; [ ] = another dose, or the depositor's remark.

SMILES	ERb SRC1 inh	Smad3 FoxH1 inh	ERa SRC1 inh	MRP reversal	MRP1 act	ERa coact pot
O=C(CSc1nnc(-c2ccco2)n1-c1ccccc1)N1CCN(C(=O)c2ccco2)CC1	–	–	–	–	–	521[fluorescence artefact?]
COc1ccc2c(-c3ccccc3)cc3nnnn3c2c1	–	–	–	–	–	206
CCc1nnc(NC(=O)c2ccc(-c3ccc(Cl)cc3)o2)s1	–	–	54[fluorescence artefact?]	–	7.2	274[fluorescence artefact?]
Clc1ccc(OCc2nc(-c3ccccn3)n[nH]2)cc1	–	–	–	–	–	–
CCOC(=O)c1cn(-c2nc(-c3ccc(Cl)cc3)cs2)c2c(F)c(N3CC(C)OC(C)C3)c(F)cc2c1=O (stereo not given)	·	·	·	·	–	·
COC(=O)c1ccc(COC(=O)c2ccc(S(=O)(=O)N3CCC(C)CC3)cc2)o1	–	–	–	–	–	730.0
Cc1cc(C)nc(/N=C(\N)Nc2ccc(F)c([N+](=O)[O-])c2)n1	·	·	·	·	–	·
O=C(O)c1cc2c(cc1S(=O)(=O)O)[C@@H]1[C@@H]([C@H]3[C@H]2[C@]2(Cl)C(Cl)=C(Cl)[C@@]3(Cl)C2(Cl)Cl)[C@]2(Cl)C(Cl)=C(Cl)[C@@]1(Cl)C2(Cl)Cl	·	–	·	·	·	·
CCOC(=O)c1c(C)oc2c1c(C(c1ccncc1)N1CCOCC1)c(O)c1ccccc12 (stereo not given)	70.5[fluorescence artefact?]	–	67.9[fluorescence artefact?]	–	–	–
Cc1ccc(-c2csc(NC(=O)C3=COCCO3)n2)cc1	·	·	·	·	–	·
CCOC(=O)c1[nH]c(C)c(C(=O)NCc2ccc(C)cc2)c1C	–	–	–	–	–	–
C[C@@H](N1CCOCC1)[C@@](O)(c1ccccc1)c1ccccn1	·	–	·	·	·	·
O=C(c1cnn2c(C(F)(F)F)cc(-c3cccs3)nc12)N1CCN(C(c2ccccc2)c2ccccc2)CC1	–	–	–	–	8.3	–
COc1cc2nc(NC(=O)c3ccc(Cl)cc3)[nH]c(=O)c2cc1OC	–	–	–	–	–	–
O=C(CCCCCn1c(=S)[nH]c2cc3c(cc2c1=O)OCO3)N1CCN(C(=O)c2ccco2)CC1	–	–	–	–	–	211[fluorescence artefact?]
CCN=C(N)CSS(=O)(=O)O	·	–	·	·	·	·
COc1ccccc1NS(=O)(=O)c1cccc(NC(=O)Cc2cccs2)c1	·	·	·	·	–	·
CCOC(=O)c1c(NC(=O)C(F)(OC)C(F)(F)F)sc2c1CCN(C)C2 (stereo not given)	–	–	–	–	–	–
O=C(N/N=C/c1ccc([N+](=O)[O-])s1)c1cccc(Br)c1	–	–	76[fluorescence artefact?]	–	–	–
Cn1c(=O)n(C/C=C/c2ccccc2)c(=O)c2c1nc1n2CCCN1c1ccc(F)cc1	–	–	–	–	5.3	–
CCOc1ccc(C(=O)OCC(=O)NCc2ccco2)cc1OCC	52.0	–	70.0[fluorescence artefact?]	–	–	–
COc1cc(NC(=O)CSc2nc3ccccc3c(=O)n2C)ccc1NC(=O)c1ccco1	–	–	63	–	–	–
COc1ccc(OC)c(-c2csc3nnc(SCC(=O)Nc4ccc(NC(C)=O)cc4)n23)c1	–	–	–	–	–	–
N#Cc1nc(COc2ccc(F)cc2)oc1N1CCC(Cc2ccccc2)CC1	–	–	–	–	5.3	–
O=C(CSc1nnc2scc(-c3ccccc3)n12)c1ccc2c(c1)OCCO2	–	–	–	–	–	437[fluorescence artefact?]
SMILES	ERb SRC1 inh	Smad3 FoxH1 inh	ERa SRC1 inh	MRP reversal	MRP1 act	ERa coact pot
Nc1c(C(O)(C(F)(F)F)C(F)(F)F)ccc2ccccc12	–	–	–	–	–	286[fluorescence artefact?]
O=C(O)CC[C@]1(C(=O)O)CCC(=O)c2ccccc21	·	–	·	·	·	·
CCOC(=O)c1c(NC(=O)CSc2ncn[nH]2)sc(C)c1C	–	–	–	–	14.5	–
CSc1nc2ccc3nc(NC(=O)C4COc5ccccc5O4)sc3c2s1 (stereo not given)	–	–	–	–	–	209[fluorescence artefact?]
Nc1nc(-c2ccccc2)c(-c2ccccc2)c(-c2nc(N)nc(-c3ccccc3)c2-c2ccccc2)n1	·	–	·	·	·	·
C=C(Cl)COc1ccc2c(CCCC)cc(=O)oc2c1	–	–	–	–	6.2	–
Cc1cc(C)c(S(C)(=O)=O)c(Sc2ccc(Cl)cc2)n1	·	·	·	·	5.4	·
CCCOc1ccc(NC(=O)CC2C(=O)N(Cc3ccccc3)C(=S)N2Cc2cccs2)cc1 (stereo not given)	·	·	·	·	–	·
O=C1CC(N2CCC(O)(c3ccc(Br)cc3)CC2)C(=O)N1c1ccc(Cl)cc1 (stereo not given)	·	·	·	·	6.3	·
COc1ccc(OC)c(/C=N/c2oc(-c3ccco3)c(-c3ccco3)c2C#N)c1	72.7	–	62.1	–	–	–
CNC(=O)COC(=O)c1cc2c(C)nn(-c3ccc(F)cc3)c2s1	–	–	–	–	–	–
CCOc1ccc(-n2nc3c(=O)n(CCN4CCCCC4)nc(C)c3c2C)cc1	·	·	·	·	–	·
CCOC(=O)c1nsnc1NCCSC(=N)N	·	·	·	·	–	·
Cc1ccc2nc(-c3cccc(NC(=O)c4ccc5c(c4)OCCO5)c3)oc2c1	–	–	68[fluorescence artefact?]	–	–	–
O=C(O)c1ccc(CS(=O)(=O)c2cccc(C(F)(F)F)c2)o1	–	–	–	–	–	–
S[C@@H]1CCCN(Cc2ccccc2)C1	·	56.4	·	·	·	·
C/C(=N\NC(=O)c1ccc(Cn2cc([N+](=O)[O-])cn2)o1)c1cccc(NC(=O)c2cccnc2)c1	·	·	·	·	20.1	·
CC(O)(CS(=O)(=O)Cc1ccccc1)C(=O)Nc1cccc(C(F)(F)F)c1 (stereo not given)	·	·	·	·	–	·
COc1ccc(C2=NOC(C(=O)NCc3ccc(F)cc3)C2)cc1OC (stereo not given)	–	–	70[fluorescence artefact?]	–	–	–
CN(C)Cc1cc(O)c(O)c(CN(C)C)c1	·	54	·	·	·	·
Brc1ccc(OCc2nc(-c3ccccn3)n[nH]2)cc1	–	–	–	–	8.4	–
O=S(=O)(O)n1ccnc1 (tested in a mixture with another compound)	·	–	·	·	·	·
N=C1C(c2ccccc2)=C(O)C2CCc3ccccc3N12 (stereo not given)	–	–	58[fluorescence artefact?]	–	–	–
CCCC(=O)Nc1c(C)nn(C(=O)CCC)c1C	–	–	–	–	–	278[fluorescence artefact?]
O=C(Oc1ccccc1)N1CCN(c2ccc(F)cc2)CC1	–	–	–	–	–	–
COc1ccc(OC)c(NC(=O)c2cnc(Nc3ccccc3OC)c3ccccc23)c1	·	·	·	·	–	·
CC1CCN(Cc2ccc(NC(=O)C3CCN(c4nnc(-n5cccc5)s4)CC3)cc2)CC1	72[fluorescence artefact?]	–	85[fluorescence artefact?]	–	–	–
